Bioassay records deposited in PubChem BioAssay by several laboratories.
HDAC3 inh: HDAC3 deacetylase inhibitors, primary screen, biochemical, fluorescence, cell-free homogeneous | recombinant HDAC3, fluorogenic peptide/trypsin coupled | inhibition, % at 8.3 µM | 320,000 compounds, 0.15% hits | AID 2718, 2010; in the data active means inhibition above about 26%, passing the limit was not always enough
Efflux pump mplx: inhibitors of Candida efflux pumps in yeast, primary screen, S. cerevisiae, Nile Red, multiplex; 330,000 compounds, 0.44% hits; S. cerevisiae Candida pump triplex; inhibition, % at 10 µM; AID 485275, 2010;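 active means plate passing quality check with inhibition over a set limit, or well fluorescence over plate mean plus 4 SD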;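 further: Nile Red retained in pooled yeast measured as flow cytometry median fluorescence; 0% = buffer negative control and 100% = Enniatin B positive control; higher means more Nile Red kept so more efflux inhibition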
PolyA inhibitor: polyadenylation inhibitors in yeast reporter cells, primary screen, luminescence, S. cerevisiae | 300,000 compounds, 0.02% hits | S. cerevisiae SKY197-pL101 polyadenylation reporter, beta-gal luminescence; efflux-impaired pdr1/pdr3 knockout yeast; score 100 = 6 SD above DMSO | activity score, % at 12 µM | AID 1875, 2009;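 active means lowest replicate activity score at least 50, where 100 means six control SD above control mean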;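 further: yeast exposed to compound for 9 h at 30 °C; higher score means more reporter readthrough which indicates perturbed polyadenylation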
NALP3 yeast inh: NALP3 inflammasome inhibitors in reconstituted yeast, primary screen, luminescence, uHTS; Yeast reconstituted NLRP3/ASC/caspase-1, beta-gal luminescence, 24 h; 330,000 compounds, 0.39% hits; inhibition, % at 10 µM;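 active means inhibition of 50% or more; inactive means inhibition below 50%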;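 further: plate controls were induced DMSO wells for no effect and uninduced yeast grown without galactose for full effect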
JMJD2C inh: inhibitors of GASC-1 histone demethylase, primary screen, biochemical, fluorescence, DELFIA europium; GST-JMJD2C(1-420) H3K9me3 demethylation; Lysine-specific demethylase 4C (Homo sapiens), Q9H3R0; AID 2099, 2009; inhibition, % at 2.35 µM; 330,000 compounds, 0.069% hits;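 active means more than half of a compound's replicate wells show inhibition beyond 50%, single wells judged on their own value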;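 further: signal counts dimethyl H3K9 product captured on neutravidin plate; 0% = median of DMSO wells and 100% = 0.3 times that DMSO median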
Target sequence (Q9H3R0 1-420 limits assumed): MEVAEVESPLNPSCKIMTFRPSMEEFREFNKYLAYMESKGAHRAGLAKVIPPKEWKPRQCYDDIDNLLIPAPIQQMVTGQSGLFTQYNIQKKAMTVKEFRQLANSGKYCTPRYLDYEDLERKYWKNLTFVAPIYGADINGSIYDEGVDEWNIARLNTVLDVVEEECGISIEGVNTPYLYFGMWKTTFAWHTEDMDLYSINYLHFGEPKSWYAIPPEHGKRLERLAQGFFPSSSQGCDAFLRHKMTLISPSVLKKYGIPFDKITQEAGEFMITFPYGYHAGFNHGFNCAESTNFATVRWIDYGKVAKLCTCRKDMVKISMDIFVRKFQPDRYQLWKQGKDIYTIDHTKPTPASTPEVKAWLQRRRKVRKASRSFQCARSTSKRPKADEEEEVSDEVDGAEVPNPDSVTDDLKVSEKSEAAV
NALP1 inh: NALP1 inflammasome inhibitors in reconstituted yeast, colorimetric, S. cerevisiae, triplicate retest. S. cerevisiae NALP1/ASC/caspase-1 growth, X-gal OD620, 72 h. 280,000 compounds, 0.61% hits. inhibition, % at 10 µM; in the data active means inhibition mostly above about 24%, no sharp cut-off; inactive means mostly below about 32%
NALP3 yeast conf: NALP3 inhibitors retested in yeast, confirmation, luminescence, single concentration; 1,300 compounds, 81% hits; shares compounds with NALP3 yeast inh; inhibition, % at 10 µM; yeast expressing human NALP3; AID 435006, 2010; in the data active means inhibition above about 48%
Casp1-ASC yeast: CASP1-PYCARD signaling inhibition in yeast, confirmatory test, counterassay for NLRP3 inhibitor program, one-dose | shares compounds with NALP3 yeast inh | yeast expressing Caspase-1-ASC, luminescence counter screen | inhibition, % at 10 µM | 1,000 compounds, 66% hits | AID 488784, 2010
NALP3 retest: NALP3 inhibitors in yeast, repeat test, confirmation, luminescence, single concentration, retest. 1,000 compounds, 53% hits. yeast expressing human NALP3, luminescence read-out. AID 488794, 2010. inhibition, % at 10 µM. shares compounds with NALP3 yeast inh
Active calls of the source: *; i = inactive; ? = inconclusive; / = not tested or not shown. Sampled rows, rich in hits. Any-hit rate of the full collection: about 1.5%. Unless noted, no stated cut-off is given here; in the data, active means inhibition above about 50%; inactive means the rest.

SMILES	HDAC3 inh	Efflux pump mplx	PolyA inhibitor	NALP3 yeast inh	JMJD2C inh	NALP1 inh	NALP3 yeast conf	Casp1-ASC yeast	NALP3 retest
O=C(Nc1ccc2c(c1)Cc1ccccc1-2)c1ccncc1	8	-3	-5	53*	6	49	-16	/	/
O=C(NCCCCc1ccccc1)c1cccc(Br)c1	4	0	0	53*	-8	24	69*	57*	40
CCc1noc(C)c1C(=O)Nc1nc2c(C)cccc2s1	2	0	-21	59*	-2	/	74*	69*	55*
O=C(Cn1ncc2c([nH]c3ccccc32)c1=O)NCC1CCN(Cc2ccccc2F)CC1	0	0	-5	20	9	14	/	/	/
C/C(=N/NC(=O)c1ccc(C(C)(C)C)cc1)c1ccccn1	6	0	6	66*	-8	/	55*	83*	79*
CCOC(=O)c1ccc(NC(=O)NNS(=O)(=O)c2cc(OC)ccc2OC)cc1	5	0	2	5	-22	12	/	/	/
Cc1ccc(O)c(N=Nc2nccs2)c1	9	0	/	90*	13	/	91*	99*	96*
CCn1c(CNC(C)=O)nnc1SCC(=O)c1ccc(Br)cc1	12	0	7	3	-2	-3	/	/	/
O=S(=O)(c1c(Cl)sc(Cl)c1Br)N1CCCC1	-6	0	-7	64*	-1	9	64*	62*	67*
N#Cc1nc(-c2cccs2)oc1NCCc1ccccc1	-32	0	31	71*	1	7	77*	70*	63*
O=C(Nc1ccccc1O)c1ccc(NS(=O)(=O)c2cccc3cccnc23)cc1	103*	0	1	10	0	7	/	/	/
O=C(CSc1ncn(-c2ccccc2)n1)Nc1ccc(Br)cn1	2	0	-26	75*	5	12	76*	69*	50*
CC(O)/C=C/c1ccc2ccccc2n1 (centres undefined)	-5	0	-13	50*	-10	1	70*	37	43
O=c1cnn(-c2ccccc2)c(-c2ccccc2)c1	0	0	18	56*	0	2	79*	59*	56*
Nc1nn(-c2ccccc2Cl)cc1-c1nn[nH]n1	0	0	7	25	9	21	/	/	/
O=C(CSc1nc(O)c(Cc2ccccc2)c(=O)[nH]1)Nc1ccccc1	-2	0	-7	19	3	5	/	/	/
CCSc1nnc(NC(=O)c2ccccn2)s1	?	0	-28	55*	47	24	61*	/	/
CCC(=O)Nc1cccc(NC(=O)c2cc3ccccc3o2)c1	-3	0	11	26	2	-1	/	/	/
CCCCc1ccc(NC(=S)NCc2ccc(OC)cc2)cc1	0	0	-6	50*	-1	-4	72*	55*	35
CC(C)C(NCC(=O)Nc1ccccc1C(=O)NC1CC1)c1ccccc1 (centres undefined)	3	0	/	6	-3	/	/	/	/
Cc1cc(C)nc(SC2=CS(=O)(=O)c3ccccc32)n1	-2	0	-1	16	1	25	/	/	/
CCOC(=O)c1c(NC(=O)c2nn(CC)cc2Br)sc2c1CCCCC2	-1	0	16	9	-2	2	/	/	/
CCn1c(O)c(C=Nc2ccccc2)sc1=S	?	0	-25	54*	37	12	58*	56*	60*
O=C1NCC2=C1C(c1ccc(Br)cc1)Nc1ccccc1N2 (centres undefined)	9	0	-5	52*	-11	5	63*	41	33
CCN(CC)C(=S)SCC(=O)c1ccc(Br)cc1	/	0	-43	55*	8	29	64*	/	/
SMILES	HDAC3 inh	Efflux pump mplx	PolyA inhibitor	NALP3 yeast inh	JMJD2C inh	NALP1 inh	NALP3 yeast conf	Casp1-ASC yeast	NALP3 retest
CC(C)OCCCNC(=O)c1cc(-c2cccnc2)nc2ccccc12	5	0	8	14	-5	6	/	/	/
Cc1occc1C(=O)NC(C)C12CC3CC(CC(C3)C1)C2 (centres undefined)	4	0	-70	30	0	3	/	/	/
O=C(NC(=S)N1CCN(Cc2ccc3c(c2)OCO3)CC1)c1cccc(Br)c1	-4	0	1	27	5	27	/	/	/
C(=N\Nc1nc(Nc2ccccc2)nc(N2CCOCC2)n1)/c1c[nH]c2ccccc12	24	0	-2	41	-5	-10	/	/	/
O=C(C(=O)N1CCN(c2ccc(F)cc2)CC1)c1cn(CC(=O)N2CCOCC2)c2ccccc12	10	0	-4	-4	-3	-4	/	/	/
COc1cccc(/C=c2\sc3nc(-c4cccs4)nn3c2=O)c1OC	-3	0	13	-12	-5	13	/	/	/
CCCCN1CC(COCc2ccccc2)Oc2ccccc2S1(=O)=O (centres undefined)	/	0	/	/	/	/	/	/	/
CCN(C(=O)c1cccnc1SC)C12CC3CC(CC(C3)C1)C2	5	0	-2	28	-3	6	/	/	/
CC(=O)N1N=C(c2ccc3ccccc3c2)OC1(C)C	-69	0	-23	63*	1	60*	34	/	/
Cc1ccc2nc(NC(=O)Cc3cccs3)sc2c1	-4	0	-5	52*	-2	26	63*	51*	53*
COc1cccc2cc(-c3nc4ccccc4[nH]3)c(=O)oc12	-1	0	-24	57*	0	11	54*	29	26
Cc1ccsc1C(=O)N1CCCC(N(C)Cc2ccccc2)C1 (centres undefined)	2	0	-6	13	-1	16	/	/	/
Cc1[nH]c2ccccc2c1C(=O)COC(=O)c1ccc([N+](=O)[O-])s1	10	0	-90	56*	7	7	78*	85*	87*
O=C(Nc1cccc(Cl)c1)c1cc(N=Nc2ccc([N+](=O)[O-])cc2Cl)ccc1O	-1	0	8	57*	-10	-8	86*	42	56*
Cc1nnc(SC(C)C#N)n1-c1ccccc1 (centres undefined)	4	0	5	13	0	32	/	/	/
Cc1ccc(S(=O)(=O)N(CCCO)CC(O)CON=C2c3ccccc3-c3ccccc32)cc1 (centres undefined)	2	-9	2	-2	14	28	/	/	/
